# Tests used:
# Conditions in all cases: concentration: 1 μM,replicates: in singlicate; n = 1
# [1] = system: AAK1
# [2] = system: ABL1-nonphosphorylated
# [3] = system: ABL1-phosphorylated
# [4] = system: ABL2
# [5] = system: ACVR1B
# [6] = system: ACVR1
# [7] = system: ACVR2A
# [8] = system: ACVR2B
# [9] = system: ACVRL1
# [10] = system: T1, ADCK3
# T1 construct: gene CABC1
# [11] = system: ADCK4
# [12] = system: AKT1
# [13] = system: AKT2
# [14] = system: AKT3
# [15] = system: ALK
# [16] = system: T2, AMPK-alpha1
# T2 construct: gene PRKAA1
# [17] = system: T3, AMPK-alpha2
# T3 construct: gene PRKAA2
# [18] = system: ANKK1
# [19] = system: T4, ARK5
# T4 construct: gene NUAK1
# [20] = system: T5, ASK1
# T5 construct: gene MAP3K5
# 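Also: KINOMEscan kinase panel screen.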
SMILES,%Inh [1],%Inh [2],%Inh [3],%Inh [4],%Inh [5],%Inh [6],%Inh [7],%Inh [8],%Inh [9],%Inh [10],%Inh [11],%Inh [12],%Inh [13],%Inh [14],%Inh [15],%Inh [16],%Inh [17],%Inh [18],%Inh [19],%Inh [20]
CC(C)c1nc(-c2cccc(NS(=O)(=O)c3ccccc3)c2)c(-c2ccnc(Nc3ccc4c(c3)CN(C)CC4)n2)s1 [GSK1649598],25%,99.8%,97.3%,98.7%,93.5%,99%,24%,94.5%,80%,100%,97.4%,0%,4%,0%,0%,82%,94.5%,42%,6%,0%
Cc1ccc(C(=O)Nc2ccc(Oc3ccc4nc(NC(=O)C5CC5)cn4c3)c(F)c2)c(=O)n1-c1ccccc1,0%,100%,98.3%,83%,0%,0%,0%,16%,0%,13%,27%,0%,0%,7%,8%,5%,0%,0%,0%,0%
Cn1cc(-c2cccc3c(N)c(C(N)=O)nnc23)cn1,36%,24%,0%,9%,28%,63%,27%,29%,3%,15%,11%,0%,0%,15%,10%,47%,49%,19%,0%,1%
c1ccc(Oc2ccc(Nc3ccnc4ccc(-c5ccccn5)cc34)cc2)cc1 [GW407034],13%,0%,0%,17%,0%,5%,6%,13%,0%,12%,19%,0%,17%,0%,28%,10%,0%,0%,26%,4%
Cc1cccc(-c2nc(Nc3ccncc3)c3sccc3n2)n1 [GW869641],25%,0%,16%,0%,96.5%,0%,42%,41%,14%,0%,8%,5%,0%,3%,33%,20%,27%,12%,0%,25%
OCCn1cc(-c2cnc3nnn(Cc4ccc5ncccc5c4)c3n2)cn1,0%,32%,0%,0%,51%,0%,0%,0%,0%,0%,0%,0%,0%,45%,0%,3%,0%,0%,0%,19%
Cn1ccc2ncnc(Oc3ccc(NC(=O)Nc4cncc(C(F)(F)F)c4)c(Cl)c3)c21,0%,92.7%,35%,27%,0%,0%,0%,0%,0%,2%,0%,6%,13%,0%,0%,0%,0%,0%,0%,0%
Cc1nnc(-c2ccc3occ(-c4ccc(S(C)=O)cc4)c3n2)o1 (stereo not shown),0%,43%,30%,16%,0%,0%,0%,0%,0%,2%,0%,0%,17%,0%,0%,0%,0%,0%,10%,0%
CN1CCN(CCCNc2nccc(-c3c(-c4ccc(F)cc4)nn4cc(C(N)=O)ccc34)n2)CC1 [GW622475],33%,10%,0%,17%,94.9%,90.6%,19%,45%,77%,96.7%,100%,0%,12%,0%,26%,18%,11%,29%,19%,0%
CS(=O)(=O)c1cccc(CNc2nc(Nc3ccc4c(c3)[C@@H]3C[C@@H]4CNC3=O)ncc2C(F)(F)F)c1,92.6%,97.9%,93.2%,66%,0%,0%,0%,0%,0%,0%,0%,0%,0%,0%,0%,37%,28%,22%,94.6%,0%
CNC(=O)c1ccccc1Nc1nc(Nc2cccc(CS(C)(=O)=O)c2)ncc1C.O=CO [GSK1520489],85%,99.9%,99.9%,99.4%,71%,76%,7%,54%,2%,0%,33%,0%,0%,0%,95.1%,96.4%,97.9%,39%,99.1%,0%
CCNCC(Cc1ccccc1)NC(=O)c1cc(Br)c(-c2ccnc3[nH]ccc23)s1.Cl.Cl (stereo not shown) [GSK1383280],39%,15%,14%,19%,0%,0%,0%,2%,0%,12%,89%,93.7%,81%,88%,42%,49%,45%,8%,60%,0%
Cn1ccc2ncnc(Oc3ccc(NC(=O)Nc4cnn(C(C)(C)C)c4)c(Cl)c3)c21,3%,87%,39%,11%,2%,0%,0%,0%,17%,0%,0%,0%,8%,13%,0%,19%,20%,0%,19%,2%
Cn1ccc2ncnc(Oc3ccc(NC(=O)Nc4cccc(C(F)(F)F)c4)c(Cl)c3)c21,0%,88%,19%,21%,1%,0%,0%,47%,0%,5%,6%,0%,0%,0%,0%,15%,0%,0%,3%,5%
Nc1nccc(-c2ccc3c(N)n[nH]c3c2)n1 [GSK1034945],65%,0%,0%,9%,0%,0%,0%,44%,0%,1%,33%,0%,10%,0%,20%,0%,0%,31%,0%,0%
Cc1ccc2c(-c3ccnc(Nc4ccc(C(F)(F)F)cc4)n3)cnn2n1 [GW819776],12%,36%,28%,1%,11%,0%,0%,0%,0%,5%,35%,0%,0%,0%,0%,11%,8%,0%,0%,0%
O=C(NOCC1CC1)c1cc(Br)c(F)c(F)c1Nc1ccc(I)cc1Cl,0%,52%,0%,0%,0%,0%,2%,0%,0%,7%,0%,0%,0%,0%,0%,4%,0%,0%,12%,0%
